# Data as given in the supplement of paper PMC7156485.
# ± gives the standard deviation of the averaged measurements.
# Experiments:
# Details in all cases: concentration: 10 µM; 24 h
# HCC1569 [1] = assay: cell number relative to DMSO (% of DMSO); higher = more cells (less growth inhibition / toxicity)
# Summary of the method: (§1)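 H1.0 nuclear intensity or cell number is expressed as percent of the plate control, with the median of replicates taken. HCC1569 and TDF cells were treated with compounds at 10 µM for 24 h at 37 °C, in triplicate, then fixed and immunostained for H1.0 with DAPI as a nuclear stain. HCC1569 values were smoothed to correct for positional effects.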
# TDF [2] = assay: as above
# Summary of the method: as §1
# TDF [3] = assay: H1.0 immunofluorescence intensity relative to DMSO (% of DMSO); higher = stronger H1.0 induction, active = 120 or more
# Summary of the method: as §1
# HCC1569 [4] = assay: H1.0 immunofluorescence intensity relative to DMSO (% of DMSO); higher = stronger H1.0 induction, active = 140 or more
# Summary of the method: as §1
# 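Throughout, for H1.0 immunofluorescence intensity relative to DMSO: TDF is a line of transformed human dermal fibroblasts of mesenchymal origin.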
# 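Throughout, for cell number relative to DMSO: TDF denotes transformed human dermal fibroblasts of mesenchymal origin.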
Structure (SMILES),cell number (HCC1569 [1]),cell number (TDF [2]),H1.0 immunofluorescence intensity (TDF [3]),H1.0 immunofluorescence intensity (HCC1569 [4])
CS(=O)(=O)c1ccc(C(O)C(COC(=O)CN)NC(=O)C(Cl)Cl)cc1 (stereo not given) [Thiamphenicol glycinate],105,96.1,98.4 (inactive),106 (inactive)
Cc1cnc(-c2cnc(NCCNc3ccc(C#N)cn3)nc2-c2ccc(Cl)cc2Cl)[nH]1,70.4,74.4,114 (inactive),112 (inactive)
CN(C)CCC(c1ccc(Br)cc1)c1ccccn1.O=C(O)C=CC(=O)O (racemic),101,98.7,97.9 (inactive),94.6 (inactive)
"NC(N)=NC(=O)c1nc(Cl)c(N2CCCCCC2)nc1N [5-(N,N-hexamethylene)amiloride]",96,85.1,113 (inactive),100 (inactive)
CCCCCC(=O)C=CC1C(O)CC(O)C1CC=CCCCC(=O)O (stereo not given) [15-keto-prostaglandin F2a],101,108,92.9 (inactive),103 (inactive)
"CN(C)C(N)=NCCCC(N)C(=O)O.Cl (stereo not given) [N^G,N^G-Dimethylarginine hydrochloride]",104,96.5,91.6 (inactive),94.5 (inactive)
OCC1OC(O)C(Cl)C(O)C1O [2-Chloro-2-deoxy-D-glucose],104,101,101 (inactive),92 (inactive)
CC12CCC(=O)C=C1C=CC1C2CCC2(C)C1CCC21CCC(=O)O1 (stereo not given) [Canrenone],99.6,103,89.7 (inactive),102 (inactive)
C#CCCCCCCCCCCCCCCCC(=O)O [17-Octadecynoic acid],102,99.7,92.5 (inactive),99.4 (inactive)
Cl.Cl.NCCNS(=O)(=O)c1cccc2cnccc12 [H-9 dihydrochloride],102,90.7,107 (inactive),100 (inactive)
Cc1cnc(C(=O)NCCc2ccc(S(=O)(=O)NC(=O)NC3CCCCC3)cc2)cn1 [Glipizide],106 ± 3.7,107 ± 6.9,96.6 (inactive),103 (inactive)
C=C1OC(CO)(n2cnc3c(N)ncnc32)C(O)C1O (stereo not given) [Decoyinine],107,105,91.6 (inactive),88.3 (inactive)
CC(C)(C)NCC(O)c1ccc(O)c(CO)c1 (stereo not given) [Salbutamol],99.7,99.3,95.9 (inactive),101 (inactive)
O=C1NC(=O)C(c2cn(CCCO)c3ncccc23)=C1c1cnccn1 [GSK-3b Inhibitor XI],106,119,88.7 (inactive),116 (inactive)
CCCCCC=CCC=CC=CC=CC(SCC(N)C(=O)NCC(=O)O)C(O)CCCC(=O)O (stereo not given) [Leukotriene D4],106,99.8,92.1 (inactive),97.3 (inactive)
OCC(CO)(CO)NCC(O)Cn1c2ccc(Cl)cc2c2cc(Cl)ccc21 (stereo not given),74.3,76.8,125 (active),168 (active)
O=C1[N-]C(=O)C(c2ccccc2)(c2ccccc2)N1.[Na+] [Phenytoin sodium],99.9,111,99.8 (inactive),103 (inactive)
O=C(O)CCCCCCCC(=O)O [Azelaic acid],102,101,98.2 (inactive),89.8 (inactive)
O=C(C=Cc1ccc(O)c(O)c1)OCCc1ccccc1 [Caffeic acid phenethyl ester],69.1,81,94.7 (inactive),108 (inactive)
C=CCCCCCCCCCCC(=O)O [12-Tridecenoic acid],99.7,91.7,106 (inactive),98.7 (inactive)
CC(C)COCC(CN(Cc1ccccc1)c1ccccc1)N1CCCC1.Cl (stereo not given) [Bepridil hydrochloride],99.7,103,92.8 (inactive),88.7 (inactive)
CC(C)NCC(O)c1ccc(O)c(O)c1.O=C(O)C(O)C(O)C(=O)O (stereo not drawn) [S(+)-Isoproterenol (+)-bitartrate],105,97.6,91.8 (inactive),93.4 (inactive)
"O=C(O)Cc1ccc(O)c(O)c1 [3,4-Dihydroxyphenylacetic acid]",104,102,95.9 (inactive),96.6 (inactive)
O=C([O-])c1cc(=O)c2c(OCC(O)COc3cccc4oc(C(=O)[O-])cc(=O)c34)cccc2o1.[Na+].[Na+] [Disodium Cromoglycate],98.4,98.3,90.6 (inactive),103 (inactive)
Nc1ccc(C(=O)Nc2cccc(-c3nc(N4CCOCC4)c4oc5ncccc5c4n3)c2)cn1 [PIKfyve Inhibitor],63.9,56.2,112 (inactive),151 (active)
